Laboratory results published in PubChem BioAssay AID1259421 (Broad Institute, 2018).
Several values for one entry are separate records, joined by “and”; a condition that tells them apart may be missing. Equal values may be shown once. Among all 6,400 compounds or so, about 610 (9.5%) were called active. Cut-off read from the data, not from the text of the source: active = activity change below about -70%; inconclusive = no clear call, values can overlap the other calls; inactive = above that. The list comes from a sample in which actives are over-represented; it also holds similar structures and randomly drawn compounds. The source holds several records for some structures; these can differ, active in one and inactive in another. Where a SMILES comes first, the peptide text is derived from it.

assay: Toxoplasma gondii ME49Luc growth in HeLa cells, luciferase, no IFN-y, primary screen (AID 1259421); conditions: T. gondii ME49Luc in HeLa, 72 h, stronger effect = lower value, concentration not given here

SMILES | activity change, negative = inhibition
COc1ccc(CCN(C)CCCN2CCc3cc(OC)c(OC)cc3CC2=O)cc1OC | 10.1% (inactive)
CCNC(=O)CCC/C=C\C[C@@H]1[C@@H](/C=C/C(O)CCc2ccccc2)[C@H](O)C[C@@H]1O (stereo partly drawn) | 8.47% (inactive)
Cc1ccc(NC(=O)c2ccc(CN3CCN(C)CC3)cc2)cc1Nc1nccc(-c2cccnc2)n1 | 3.71% (inactive) and 10.8% (inactive) and -1.32% (inactive)
NCC(=O)N[C@@H](CCC(N)=O)C(=O)O (H-Gly-Gln-OH) | 6.58% (inactive)
Nc1nc(Nc2ccc3c(c2)CC[C@@H](N2CCCC2)CC3)nn1-c1cc2c(nn1)-c1ccccc1CCC2 | -85.1% (active)
Nc1nc(N)c([NH2+][O-])c(OCC2CCCCC2)n1 | 6.35% (inactive)
CNC(=O)c1ccccc1Nc1nc(Nc2ccc3c(c2OC)CCC[C@H](N2CCN(CCO)CC2)C3)ncc1Cl | -74.8% (active)
COc1cc(O)c2c(=O)c(OC)c(-c3ccc(OC)c(OC)c3)oc2c1 | 3.09% (inactive)
COC(=O)[C@H](Cc1cccc(C(=N)N)c1)[C@@H](C)NC(=O)c1ccc(-c2cc[n+]([O-])cc2)cc1 | -6.72% (inactive)
CCOC(=O)[C@@H](N)Cc1ccc(-c2cc(O[C@H](c3ccc(Cl)cc3-n3ccc(C)n3)C(F)(F)F)nc(N)n2)cc1 | -85% (active)
CC1(O)C(O)C(CO)OC1n1ccc(N)nc1=O (stereo not drawn) | 27.1% (inactive)
CCCCC(C)(C)[C@H](O)/C=C/[C@H]1[C@H](O)CC(=O)[C@@H]1C/C=C\CCCC(=O)O | 16.3% (inactive)
Nc1nc(NCCNc2ncc(-n3ccnc3)c(-c3ccc(Cl)cc3Cl)n2)ccc1[N+](=O)[O-] | 38.7% (inactive)
CC(=O)c1ccc2c(c1)[C@H](NC(=O)c1ccc(F)c(Cl)c1)[C@H](O)C(C)(C)O2 | -1.26% (inactive)
N#CC(C#N)=C(N)/C(C#N)=C/c1cc(O)c(O)c(O)c1 | 5.32% (inactive)
COc1cc2ncnc(Nc3cccc(O)c3)c2cc1OC | 10.5% (inactive)
O=C(/C=C\n1cnc(-c2cc(C(F)(F)F)cc(C(F)(F)F)c2)n1)N1CC(F)(F)C1 | -81.3% (active)
CC(C)C[C@H](NC(=O)CNC(=O)c1cc(Cl)ccc1Cl)B(O)O | -77.9% (active)
Nc1ncnc2c1C(=O)N(c1ccc(C3CCC(CC(=O)O)CC3)cc1)CCO2 (stereo not drawn) | 6.2% (inactive)
CN1CCN(CCCCN2C(=O)CN(/N=C/c3ccc(-c4ccc(Cl)cc4)o3)C2=O)CC1 | 16.2% (inactive)
O=C(/C=C\n1cnc(-c2cc(C(F)(F)F)cc(C(F)(F)F)c2)n1)NNc1cnccn1 | -78.8% (active)
Cn1c(COc2ccc(CC3SC(=O)NC3=O)cc2)nc2ccccc2c1=O (stereo not drawn) | -40.6% (inactive)
CC(C)n1cnc2c(NCc3ccccc3)nc(NCCCO)nc21 | 0.139% (inactive)
COC(=O)Nc1nc2ccc(C(=O)c3ccccc3)cc2[nH]1 | -65.6% (inactive) and -76% (active)

SMILES | activity change, negative = inhibition
O=C(/C=C/c1ccccc1)c1ccc(O)cc1O | 65.1% (inactive)
CC(=O)OCC(=O)[C@H]1CCC2C3CC=C4C[C@@H](O)CC[C@]4(C)C3CC[C@@]21C (stereo partly drawn) | 7.77% (inactive)
Cl/C(=C\n1cncn1)c1ccc(Cl)cc1Cl | -11.5% (inactive)
CC(O)CCCCn1c(=O)c2c(ncn2C)n(C)c1=O (stereo not drawn) | -6.61% (inactive)
O=C(/C=C/c1ccccc1)NC(NC(=S)Nc1ccc(Cl)cc1)C(Cl)(Cl)Cl (stereo not drawn) | -82.6% (active)
O=C(c1c(O)c2ccc(Cl)cc2[nH]c1=O)C1CC1 | 3.48% (inactive) and 5.32% (inactive)
Cc1cc2nc3c(=O)[nH]c(=O)nc-3n(CC(O)C(O)C(O)CO)c2cc1C (stereo not drawn) | 28.7% (inactive) and -4.94% (inactive)
CN1CCN(c2ccc(OC(F)(F)F)c(Nc3ncc4c(n3)-c3c(c(C(N)=O)nn3CCO)CC4)c2)CC1 | -90.8% (active)
C=C1/C(=C\C=C2/CCC[C@]3(C)[C@@H]([C@H](C)CC[C@@H](O)C(C)C)CC[C@@H]23)C[C@@H](O)C[C@@H]1O | 3.62% (inactive)
CCCC[P+](CCCC)(CCCC)Cc1ccc(NC(=O)[C@H](Cc2ccc3ccccc3c2)NC(=NC2CCCCC2)NC2CCCCC2)cc1 | 27% (inactive)
OCc1cncc(F)c1 | 11.3% (inactive)
CC1(C)CCC(CN2CCN(c3ccc(C(=O)NS(=O)(=O)c4ccc(NCC5CCOCC5)c([N+](=O)[O-])c4)c(Oc4cnc5[nH]ccc5c4)c3)CC2)=C(c2ccc(Cl)cc2)C1 | -89.7% (active)
CC(=O)Nc1ccc(C(=O)O)cc1 | 5.72% (inactive)
CC(C)n1cnc2c(NCc3ccccc3O)nc(NCCCO)nc21 | 1.44% (inactive)
CSCC1CN(/N=C/c2ccc([N+](=O)[O-])o2)C(=O)O1 (stereo not drawn) | 3.31% (inactive)
C[C@@H]1C(=O)O[C@H]2[C@H](O)C34[C@H]5C[C@@H](C(C)(C)C)[C@]36[C@@H](OC(=O)[C@@H]6O)O[C@]4(C(=O)O5)[C@@]12O (stereo partly drawn) | 5.38% (inactive)
COc1ccc(S(=O)(=O)N2CCCN(S(=O)(=O)c3ccc(OC)c(OC)c3)CC2)cc1OC | 0.269% (inactive)
CCC(C)C(=O)OC1CC(C)C=C2C=CC(C)C(CCC(O)CC(O)CC(=O)O)C21 (stereo not drawn) | 7.4% (inactive)
O=C(O)CC(O)(CC(=O)[O][Bi]1[O]C(=O)CC(O)(CC(=O)O)C(=O)[O]1)C(=O)O (stereo not drawn) | 22.8% (inactive)
C=C1C(=C/C=C2\CCC[C@]3(C)[C@@H]([C@H](C)/C=C/[C@@H](O)C4CC4)CC[C@@H]23)C[C@@H](O)C[C@@H]1O | 12.8% (inactive)
CNC(=O)C1OC(n2cnc3c(NCc4cccc(I)c4)nc(Cl)nc32)C(O)C1O (stereo not drawn) | -2.06% (inactive)
CNC(=O)c1cnn(-c2nc(N)c3ncn([C@@H]4O[C@H](CO)C(O)C4O)c3n2)c1 (stereo partly drawn) | 7.49% (inactive)
CC(C)CC(NC(=O)N1CCCCCC1)C(=O)NC(Cc1cn(C)c2ccccc12)C(=O)NC(Cc1ccccn1)C(=O)O (stereo not drawn) | 5.64% (inactive)
CN1CCc2c(c3ccccc3n2Cc2ccc(C(=O)NO)cc2)C1 | -47% (inactive)
